From publication PMC5540273 (PLoS ONE, 2017)

Legend:
Settings in all cases: concentration: 1 μM, replicates: in singlicate; n = 1
ADCK4 = test system: ADCK4
AKT1 = test system: AKT1
AKT2 = test system: AKT2
AKT3 = test system: AKT3
ALK = test system: ALK
AMPK-alpha1 = test system: T1, AMPK-alpha1
T1 construct: gene PRKAA1

AMPK-alpha2 = test system: T2, AMPK-alpha2
T2 construct: gene PRKAA2

ANKK1 = test system: ANKK1
ARK5 = test system: T3, ARK5
T3 construct: gene NUAK1

ASK1 = test system: T4, ASK1
T4 construct: gene MAP3K5

ASK2 = test system: T5, ASK2
T5 construct: gene MAP3K6

AURKA = test system: AURKA
AURKB = test system: AURKB
AURKC = test system: AURKC
AXL = test system: AXL
BIKE = test system: T6, BIKE
T6 construct: gene BMP2K

BLK = test system: BLK
BMPR1A = test system: BMPR1A
BMPR1B = test system: BMPR1B
BMPR2 = test system: BMPR2
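Note: KINOMEscan kinase panel screen.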

SMILES	%Inh (ADCK4) [%]	%Inh (AKT1) [%]	%Inh (AKT2) [%]	%Inh (AKT3) [%]	%Inh (ALK) [%]	%Inh (AMPK-alpha1) [%]	%Inh (AMPK-alpha2) [%]	%Inh (ANKK1) [%]	%Inh (ARK5) [%]	%Inh (ASK1) [%]	%Inh (ASK2) [%]	%Inh (AURKA) [%]	%Inh (AURKB) [%]	%Inh (AURKC) [%]	%Inh (AXL) [%]	%Inh (BIKE) [%]	%Inh (BLK) [%]	%Inh (BMPR1A) [%]	%Inh (BMPR1B) [%]	%Inh (BMPR2) [%]
Nc1ncc(-c2cn[nH]c2)c2scc(-c3ccc4c(c3)CCN4C(=O)Cc3ccccc3)c12 [GSK2593067]	0	0	2	0	0	11	16	1	26	5	21	13	98.6	87	98.8	67	96	0	0	0
Cc1ccc(NC(=O)c2cccc(N3CCCCC3)c2)cc1-c1ccc(C(=O)NCC2CC2)cc1 [GSK1917008]	1	0	8	2	19	0	28	3	28	12	11	0	0	7	5	13	72	0	2	0
Cl.Cl.NC(CNC(=O)c1cc(Br)c(-c2ccnc3[nH]ccc23)s1)c1ccccc1 (centres unmarked) [GSK1322949]	76	66	15	88	59	73	46	38	0	0	20	67	35	95.2	90.8	100	44	0	12	58
COc1cccc(CC(=O)N2CCc3cc(-c4cn(C)c5ncnc(N)c45)ccc32)c1 [GSK2608899]	0	0	8	27	5	15	25	6	19	14	12	52	87	48	96.2	21	36	6	6	0
Cc1nn2c(=O)cc(N3CCO[C@H](C)C3)nc2n1Cc1cccc(Cl)c1Cl [GSK2373693]	2	0	7	4	22	0	11	0	0	8	0	35	17	6	4	17	17	35	0	35
Cc1ccc(C)c(NC(=O)Nc2ccc(C)c(-c3ccc(C(=O)Nc4ccncc4)cc3)c2)c1 [GSK1398473]	25	0	0	0	38	15	0	0	17	0	0	0	21	22	90	13	0	0	0	0
Nc1ncnc2scc(-c3ccc(NC(=O)Cc4cc(F)ccc4F)cc3)c12.O=C(O)C(F)(F)F [SB-731254-M]	3	0	0	9	18	18	11	49	2	10	21	53	98.6	45	36	7	36	22	10	0
CNc1nccc(-c2ccc3c(N)n[nH]c3c2)n1 [GSK2206003]	26	0	0	0	33	0	0	33	0	0	0	8	0	46	0	94.1	54	7	71	6
O=C(Nc1n[nH]c2nc(-c3ccccc3O)ccc12)C1CC1 [SB-711880]	17	0	0	0	0	90	0	0	0	0	34	31	81	6	18	41	0	0	0	8
COC(=O)Nc1nc2cc(Oc3ccc(NC(=O)Nc4cccc(SC)c4)cc3)ccc2[nH]1.Cl [GW697999]	48	0	0	0	25	5	0	10	0	2	0	0	92.5	43	90.1	6	65	0	0	4
Cc1cccc(Nc2nc(NCCN)ncc2C(N)=O)c1 [GSK1292139]	42	0	0	0	46	0	0	94.9	64	0	8	18	0	25	9	77	1	0	0	70
O=C(Nc1c(F)cccc1F)c1cc(C(=O)c2ccccc2F)c[nH]1 [GSK1326180]	20	0	0	0	33	0	0	2	0	8	0	0	0	0	24	0	0	6	0	1
CN(c1ccc(NC(=O)N2CCN(CCCN3CCOCC3)CC2)cc1)c1ccnc(Nc2ccc(CS(C)(=O)=O)cc2)n1.Cl [GW830899]	5	0	0	0	0	0	12	0	0	0	0	84	76	75	2	86	0	6	7	0
Cn1cc(-c2ccc3c(c2)CCN3C(=O)Cc2cc(F)cc(C(F)(F)F)c2)c2c(N)ncnc21 [GSK2635225]	10	0	0	0	0	3	21	25	15	0	0	20	56	54	94	23	40	0	0	0
Cc1cc(-c2ccnc(Nc3cccc(C#N)c3)n2)cc(C)c1O [GSK1440913]	72	0	0	0	7	17	32	9	23	0	11	47	19	70	51	99.5	0	0	0	16
O=C(Nc1n[nH]c2cc(-c3cccs3)ccc12)C1CC1 [SB-731284]	0	0	0	0	28	0	0	45	0	0	39	42	51	42	0	84	0	2	35	24
CCn1c(-c2nonc2N)nc2c(-c3ccccc3)ncc(OCCCN)c21.O=C(O)C(F)(F)F.O=C(O)C(F)(F)F [GSK260205]	26	72	75	74	25	0	0	0	0	0	0	0	36	0	0	8	20	0	0	2

SMILES	%Inh (ADCK4) [%]	%Inh (AKT1) [%]	%Inh (AKT2) [%]	%Inh (AKT3) [%]	%Inh (ALK) [%]	%Inh (AMPK-alpha1) [%]	%Inh (AMPK-alpha2) [%]	%Inh (ANKK1) [%]	%Inh (ARK5) [%]	%Inh (ASK1) [%]	%Inh (ASK2) [%]	%Inh (AURKA) [%]	%Inh (AURKB) [%]	%Inh (AURKC) [%]	%Inh (AXL) [%]	%Inh (BIKE) [%]	%Inh (BLK) [%]	%Inh (BMPR1A) [%]	%Inh (BMPR1B) [%]	%Inh (BMPR2) [%]
CN(c1ccc(NC(=O)Nc2cccc(Cl)c2)cc1)c1ccnc(N)n1.Cl [GW830707]	6	23	3	12	0	0	18	0	0	2	15	28	68	70	37	4	0	0	0	52
COc1cc(Nc2nccc(N3CCC(NS(=O)(=O)c4ccc(NC(C)=O)cc4)CC3)n2)cc(OC)c1OC [GSK1379825]	96.2	0	15	0	32	17	50	0	43	0	9	59	71	71	14	75	50	29	0	0
Cc1ccc(O)cc1Nc1ccnc2ccc(C(C)(C)C)cc12 [GW856805]	88	27	29	18	44	8	19	7	0	1	32	30	36	24	42	9	95.1	16	79	33
Cc1ccc(Nc2ccnc(Nc3ccc(C)c(F)c3)n2)cc1O.Cl [GW582868]	74	0	0	0	38	0	0	0	40	0	0	0	0	19	32	29	51	7	30	7
Cl.Cl.NCC(NC(=O)c1cc(-c2cccnc2)c(-c2ccnc3[nH]ccc23)s1)c1ccccc1 (centres unmarked) [GSK1323434]	71	7	10	86	23	0	0	0	0	0	16	15	19	36	23	63	40	0	51	5
CS(=O)(=O)c1cccc(CNc2nc(Nc3ccc4c(c3)CCC(=O)N4)ncc2C(F)(F)F)c1	4	0	0	0	0	7	0	3	86	0	0	97.8	96.7	71	23	82	0	0	0	39
c1ccc(Oc2ccc(Nc3ccnc4cc(-c5ccc(CN6CCCCC6)o5)ccc34)cc2)nc1 [GW567143]	8	0	14	0	26	0	0	9	12	0	24	10	80	44	8	8	95.5	0	0	0
CN(c1ccc2c(c1)nc(NCc1ccccc1)n2C)c1ccnc(Nc2ccc(CS(C)(=O)=O)cc2)n1.Cl [GW811603]	7	0	0	1	49	2	0	0	0	9	0	87	79	63	85	24	39	0	4	22
Fc1cc(Cl)ccc1Nc1ccnc2cc(-c3ccc(CN4CCOCC4)o3)ccc12 [GW560109]	13	0	0	19	62	0	21	16	4	16	8	89	35	35	40	21	94.4	18	62	0
COc1cc(Nc2ccnc3cc(-c4ccncc4)ccc23)cc(OC)c1OC.Cl [GW494610]	14	0	10	0	29	5	32	0	12	0	0	0	82	27	31	0	94.9	62	99	10
COc1ccc(NC(=O)c2ccoc2)cc1-c1ccc(C(=O)NCC2CC2)cc1 [GW810437]	0	15	0	0	0	19	0	7	0	30	0	1	33	0	0	0	21	7	2	46
Cc1ccc(NC(=O)c2ccc(Cl)c(Cl)c2)cc1-c1ccc(C(=O)Nc2ccncc2)cc1 [GSK1398460]	20	0	15	0	41	21	21	18	10	16	0	7	1	67	100	40	45	0	0	0
CCNC(=O)/C=C/c1n[nH]c2cc(Sc3ccccc3C(=O)NC)ccc12	0	6	18	3	2	7	14	5	10	0	0	86	97.4	84	76	48	7	12	30	1
COc1cccc(NC(=O)NCCNc2ccnc(Nc3ccc(F)cc3)n2)c1 [GSK1379879]	41	0	0	0	36	0	0	14	16	20	0	19	40	45	3	14	18	0	0	5
CN(C)CCOc1ccc(-c2cc(-c3ccc(Cl)c(O)c3)c(-c3ccncc3)[nH]2)cc1.Cl.Cl [SB-684387]	21	0	0	55	18	0	11	8	1	15	0	21	0	0	0	0	64	90.6	29	10
COc1ccc(C)c(Nc2ccnc(Nc3ccc(-c4cnc[nH]4)cc3)n2)c1.Cl [GW784041]	53	14	0	8	0	30	0	0	99.3	0	0	20	8	56	0	37	59	70	99.9	0
Cc1cc(-c2c(-c3ccc(F)cc3)ncn2CCCN2CCOCC2)nc(N)n1 [SB-222517]	0	16	0	23	0	10	27	0	0	0	14	28	39	3	0	0	8	20	0	35
